Inconclusive results are not listed. Calls of active or inactive are those of the source. How the source made its calls, unless noted: active means hit-call score of the fitted dose curve at least 0.9, where 1 is the maximum; inactive means score below 0.9.
Columns and labels:
[1] = BSK_LPS_PGE2: BioMAP Diversity Plus: LPS Assay for Prostaglandin E2 (PGE2) Biomarker Activity (AID 2283082); settings: primary human HUVEC with PBMC; actives raise or lower the signal;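 on AC50: secreted prostaglandin E2 measured by ELISA in LPS-stimulated co-culture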
How it was run: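 Endpoint derived from bidirectional curve fitting versus DMSO of ELISA-measured PGE2 in LPS-stimulated human primary vascular co-culture (HUVEC with PBMC) harvested at 24 h.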

[2] = read-out: Macrophage colony-stimulating factor (MCSF), CSF1 (gene 1435); test: BSK_LPS_MCSF: BioMAP Diversity Plus: LPS Assay for Macrophage colony-stimulating factor (MCSF) Biomarker Activity (AID 2283083); settings: primary human HUVEC with PBMC; actives raise or lower the signal
How it was run: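 ELISA readout of M-CSF after 24 h compound exposure in a human endothelial/PBMC co-culture. Activity, in either direction, is fitted relative to DMSO vehicle.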

[3] = read-out: Tissue Factor, F3 (gene 2152); test: BSK_LPS_TissueFactor: BioMAP Diversity Plus: LPS Assay for Tissue Factor Biomarker Activity (AID 2283084); settings: primary human HUVEC with PBMC; actives raise or lower the signal
How it was run: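 ELISA signal for cell-surface Tissue Factor (CD142) was read 24 h after compound dosing of an LPS-stimulated human endothelial–PBMC primary co-culture. Gain or loss of signal was scored relative to DMSO.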

[4] = read-out: Tumor necrosis factor (Homo sapiens) (UniProt P01375); test: BSK_LPS_TNFa: BioMAP Diversity Plus: LPS Assay for Tumour Necrosis Factor alpha (TNFa) Biomarker Activity (AID 2283085); settings: primary human HUVEC with PBMC; actives raise or lower the signal
How it was run: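 Primary human vascular co-culture of HUVEC and PBMC; TNFa ELISA 24 h after treatment, analysed as increase or decrease relative to DMSO control.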

[5] = read-out: Vascular cell adhesion molecule 1 (VCAM1), VCAM1 (gene 7412); test: BSK_LPS_VCAM1: BioMAP Diversity Plus: LPS Assay for Vascular cell adhesion molecule 1 (VCAM1) Biomarker Activity (AID 2283086); settings: primary human HUVEC with PBMC; actives raise or lower the signal
How it was run: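 Primary human vascular co-culture (umbilical vein endothelium plus PBMC) stimulated with LPS received chemical; 24 h later VCAM-1 was read by ELISA. Overt cytotoxicity was assessed by sulforhodamine B staining of parallel cultures at the same time point.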

[6] = read-out: CD40, CD40 (gene 958); test: BSK_SAg_CD40: BioMAP Diversity Plus: SAg Assay for CD40 Biomarker Activity (AID 2283088); settings: primary human HUVEC with PBMC; actives raise or lower the signal
How it was run: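 Compounds were dosed onto a human primary endothelial–PBMC co-culture, and after 24 h CD40 was quantified by ELISA using a fluorescence signal. Activity in either direction was fitted relative to DMSO.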

[7] = read-out: CD69, CD69 (gene 969); test: BSK_SAg_CD69: BioMAP Diversity Plus: SAg Assay for CD69 Biomarker Activity (AID 2283089); settings: primary human HUVEC with PBMC; actives raise or lower the signal;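 on AC50: cell surface CD69 protein quantified by ELISA with fluorescence detection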
How it was run: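 ELISA, fluorescence read-out: CD69 on human umbilical vein endothelial cell + PBMC co-culture, 24 h post-dosing. Gain or loss of signal fitted bidirectionally against DMSO baseline.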

[8] = read-out: Monocyte Chemoattractant Protein-1 (MCP1), CCL2 (gene 6347); test: BSK_SAg_MCP1: BioMAP Diversity Plus: SAg Assay for Monocyte Chemoattractant Protein-1 (MCP1) Biomarker Activity (AID 2283090); settings: primary human HUVEC with PBMC; actives raise or lower the signal
How it was run: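 MCP-1 levels in the endothelial–PBMC SAg co-culture were quantified by ELISA at 24 h post-dosing; both increases and decreases versus DMSO scored. Cytotoxicity monitored by SRB total protein in parallel cultures.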

[9] = read-out: E-selectin (Homo sapiens) (UniProt P16581); test: BSK_SAg_Eselectin: BioMAP Diversity Plus: SAg Assay for Eselectin Biomarker Activity (AID 2283091); settings: primary human HUVEC with PBMC; actives raise or lower the signal
How it was run: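 Co-culture: HUVEC + PBMC. Dose compound; 24 h. ELISA for E-selectin. Bidirectional fit vs DMSO.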

[10] = read-out: Monokine induced gamma interferon (MIG), CXCL9 (gene 4283); test: BSK_SAg_MIG: BioMAP Diversity Plus: SAg Assay for Monokine induced gamma interferon (MIG) Biomarker Activity (AID 2283092); settings: primary human HUVEC with PBMC; actives raise or lower the signal
How it was run: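 ELISA readout of MIG/CXCL9; primary human umbilical vein endothelial cells co-cultured with peripheral blood mononuclear cells; 24 h post-dose; gain/loss fit vs DMSO baseline.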

[11] = read-out: Interleukin-8 (IL8), CXCL8 (gene 3576); test: BSK_SAg_IL8: BioMAP Diversity Plus: SAg Assay for Interleukin-8 (IL8) Biomarker Activity (AID 2283094); settings: primary human HUVEC with PBMC; actives raise or lower the signal
How it was run: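 In this co-culture of human umbilical vein endothelium with peripheral blood mononuclear cells, IL-8 is assayed by ELISA at 24 h. DMSO serves as baseline for bidirectional curve fitting.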

[12] = BSK_SAg_Proliferation: Cell Proliferation Assessment in the BioMAP Diversity Plus: SAg Assay (AID 2283095); settings: primary human HUVEC with PBMC;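 further: relative cell number as total protein by SRB absorbance in sub-confluent culture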
How it was run: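 Readout is SRB-stained protein (560 nm) in a primary human HUVEC and PBMC co-culture; sub-confluent cultures are read at 96 h. Activity is fitted bidirectionally using DMSO as baseline.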

[13] = BSK_SAg_SRB: Viability Assessment in the BioMAP Diversity Plus: SAg Assay (AID 2283096); settings: primary human HUVEC with PBMC;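 further: cells read one day after compound addition; hits may be either gain or loss of signal compared with DMSO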
How it was run: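 Total protein by sulforhodamine B staining, 24 h after dosing, in HUVEC–PBMC co-culture; DMSO-referenced bidirectional fitting.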

[14] = read-out: CD38, CD38 (gene 952); test: BSK_SAg_CD38: BioMAP Diversity Plus: SAg Assay for CD38 Biomarker Activity (AID 2283087); settings: primary human HUVEC with PBMC; actives raise or lower the signal
How it was run: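 Fluorescence ELISA of cell-surface CD38 served as the read-out, with either increase or decrease fitted against DMSO controls. Cells were a human umbilical vein endothelium plus PBMC co-culture under SEB/TSST-1 stimulation, measured 24 h after dosing.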

[15] = BSK_SAg_PBMCCytotoxicity: PBMC Cytotoxicity Assessment in the BioMAP Diversity Plus: SAg Assay (AID 2283093); settings: primary human HUVEC with PBMC;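 further: PBMC viability measured as Alamar Blue reduction fluorescence at 546/580 nm; fitted both ways against DMSO so a hit may be loss or gain of signal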;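 on AC50: PBMC superantigen activated with SEB plus TSST-1 one hour after compound addition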
How it was run: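 Compound added to 75,000 PBMC/well for 1 h; SEB and TSST-1 then added at 20 ng/mL final each; 90 h incubation; Alamar Blue 6 h; read 546/580 nm ex/em. Activity fitted bidirectionally relative to DMSO baseline.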

[16] = target: human CYP1A2, CYP1A2 (gene 1544) (UniProt P05177); test: NVS_ADME_hCYP1A2: NovaScreen (NVS) CYP450-related Enzyme Activity (ADME) Assay for human CYP1A2 (AID 2283102; active means hit-call score of the fitted dose curve at least 0.9, where 1 is the maximum)
How it was run: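 rec. hCYP1A2 (insect cells), cell-free; fluorogenic substrate; 0.5 h; FI read. Baseline = acetonitrile; signal loss = inhibition. 10 uM duplicate primary → conc. series for actives.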

[17] = target: human CYP2A6, CYP2A6 (gene 1548) (UniProt P11509); test: NVS_ADME_hCYP2A6: NovaScreen (NVS) CYP450-related Enzyme Activity (ADME) Assay for human CYP2A6 (AID 2283099; active means hit-call score of the fitted dose curve at least 0.9, where 1 is the maximum)
How it was run: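 Fluorescent substrate turnover by recombinant CYP2A6 (insect cell source), 0.5 h read. Screen: 10 uM, duplicate; threshold hits (e.g. 30% inhibition) → singleton concentration-response, top 20 uM. Positive and negative controls on every plate.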

[18] = target: human CYP2B6, CYP2B6 (gene 1555) (UniProt P20813); test: NVS_ADME_hCYP2B6: NovaScreen (NVS) CYP450-related Enzyme Activity (ADME) Assay for human CYP2B6 (AID 2283101; active means hit-call score of the fitted dose curve at least 0.9, where 1 is the maximum)
How it was run: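 Fluorescence-based enzyme activity of recombinant human CYP2B6, measured 1 h post-dose against acetonitrile vehicle baseline. Screened at a single concentration of 10 uM in duplicate before concentration-response follow-up.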

[19] = target: human CYP19A1, CYP19A1 (gene 1588) (UniProt P11511); test: NVS_ADME_hCYP19A1: NovaScreen (NVS) CYP450-related Enzyme Activity (ADME) Assay for human CYP19A1 (AID 2283098; active means hit-call score of the fitted dose curve at least 0.9, where 1 is the maximum)
How it was run: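 Biochem, cell-free; recombinant enzyme + specific substrate; fluorescence intensity at 0.5 h post-dose; 10 uM duplicate primary, conc. series for actives; acetonitrile = negative control/baseline; positive and negative controls on every plate.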

[20] = target: human CYP1A1, CYP1A1 (gene 1543) (UniProt P04798); test: NVS_ADME_hCYP1A1: NovaScreen (NVS) CYP450-related Enzyme Activity (ADME) Assay for human CYP1A1 (AID 2283100; active means hit-call score of the fitted dose curve at least 0.9, where 1 is the maximum)
How it was run: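 Recombinant hCYP1A1 + fluorogenic substrate, cell-free; 1 h; fluorescence read. Single-point 10 uM (duplicate) → concentration series, max 20 uM. Acetonitrile negative control.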

Measured: AC50

Chain of Tumor necrosis factor (Homo sapiens) (P01375 whole entry, looked up): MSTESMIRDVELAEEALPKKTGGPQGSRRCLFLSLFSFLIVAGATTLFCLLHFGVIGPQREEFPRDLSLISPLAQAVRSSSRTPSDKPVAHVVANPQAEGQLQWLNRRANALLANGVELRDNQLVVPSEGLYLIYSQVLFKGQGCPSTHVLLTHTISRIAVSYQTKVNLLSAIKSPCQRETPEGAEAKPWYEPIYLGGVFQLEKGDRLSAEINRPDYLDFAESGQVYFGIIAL
Chain of E-selectin (Homo sapiens) (P16581 whole entry, looked up): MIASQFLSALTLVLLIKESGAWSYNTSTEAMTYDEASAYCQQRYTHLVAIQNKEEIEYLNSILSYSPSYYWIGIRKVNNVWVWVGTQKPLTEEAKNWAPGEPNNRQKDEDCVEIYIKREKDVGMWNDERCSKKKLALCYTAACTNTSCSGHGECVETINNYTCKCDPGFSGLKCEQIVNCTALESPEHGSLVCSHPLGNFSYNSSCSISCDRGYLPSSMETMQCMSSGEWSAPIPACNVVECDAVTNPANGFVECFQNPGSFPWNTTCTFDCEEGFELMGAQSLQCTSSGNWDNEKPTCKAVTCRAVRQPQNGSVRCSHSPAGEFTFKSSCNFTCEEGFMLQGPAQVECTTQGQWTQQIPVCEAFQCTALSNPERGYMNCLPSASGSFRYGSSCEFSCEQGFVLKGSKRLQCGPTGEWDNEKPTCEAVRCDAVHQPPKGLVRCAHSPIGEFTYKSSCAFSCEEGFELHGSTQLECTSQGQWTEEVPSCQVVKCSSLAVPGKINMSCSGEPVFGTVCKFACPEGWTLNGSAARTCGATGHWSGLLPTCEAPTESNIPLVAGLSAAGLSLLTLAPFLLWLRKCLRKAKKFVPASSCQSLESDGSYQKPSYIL
Chain of human CYP2B6, CYP2B6 (gene 1555) (P20813 whole entry, looked up): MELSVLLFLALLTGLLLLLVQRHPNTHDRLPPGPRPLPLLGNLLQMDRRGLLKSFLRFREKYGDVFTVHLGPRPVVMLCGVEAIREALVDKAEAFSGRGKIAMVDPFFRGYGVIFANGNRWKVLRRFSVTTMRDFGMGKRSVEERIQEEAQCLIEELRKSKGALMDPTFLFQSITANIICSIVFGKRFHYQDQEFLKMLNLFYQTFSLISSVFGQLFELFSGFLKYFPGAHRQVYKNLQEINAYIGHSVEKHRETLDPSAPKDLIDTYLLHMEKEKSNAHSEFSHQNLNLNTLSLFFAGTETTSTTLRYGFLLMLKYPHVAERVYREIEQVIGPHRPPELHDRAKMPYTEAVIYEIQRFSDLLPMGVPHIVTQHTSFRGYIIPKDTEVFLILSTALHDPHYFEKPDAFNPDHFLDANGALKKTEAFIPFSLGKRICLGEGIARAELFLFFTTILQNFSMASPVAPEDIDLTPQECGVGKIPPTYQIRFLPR
Chain of human CYP2A6, CYP2A6 (gene 1548) (P11509 whole entry, looked up): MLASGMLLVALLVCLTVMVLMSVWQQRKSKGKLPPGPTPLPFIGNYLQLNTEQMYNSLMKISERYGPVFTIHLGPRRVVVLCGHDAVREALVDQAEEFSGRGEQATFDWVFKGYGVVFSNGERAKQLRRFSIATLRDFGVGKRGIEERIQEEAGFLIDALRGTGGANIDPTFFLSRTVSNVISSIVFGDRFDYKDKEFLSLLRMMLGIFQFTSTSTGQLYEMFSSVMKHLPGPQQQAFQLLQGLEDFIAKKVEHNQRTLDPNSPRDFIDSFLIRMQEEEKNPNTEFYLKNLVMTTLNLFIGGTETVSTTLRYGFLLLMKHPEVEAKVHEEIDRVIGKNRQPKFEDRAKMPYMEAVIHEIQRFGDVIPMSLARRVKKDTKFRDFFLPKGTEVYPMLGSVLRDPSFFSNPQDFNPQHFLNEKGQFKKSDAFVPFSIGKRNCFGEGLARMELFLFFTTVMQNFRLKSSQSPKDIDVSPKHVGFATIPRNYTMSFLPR
Chain of human CYP1A1, CYP1A1 (gene 1543) (P04798 whole entry, looked up): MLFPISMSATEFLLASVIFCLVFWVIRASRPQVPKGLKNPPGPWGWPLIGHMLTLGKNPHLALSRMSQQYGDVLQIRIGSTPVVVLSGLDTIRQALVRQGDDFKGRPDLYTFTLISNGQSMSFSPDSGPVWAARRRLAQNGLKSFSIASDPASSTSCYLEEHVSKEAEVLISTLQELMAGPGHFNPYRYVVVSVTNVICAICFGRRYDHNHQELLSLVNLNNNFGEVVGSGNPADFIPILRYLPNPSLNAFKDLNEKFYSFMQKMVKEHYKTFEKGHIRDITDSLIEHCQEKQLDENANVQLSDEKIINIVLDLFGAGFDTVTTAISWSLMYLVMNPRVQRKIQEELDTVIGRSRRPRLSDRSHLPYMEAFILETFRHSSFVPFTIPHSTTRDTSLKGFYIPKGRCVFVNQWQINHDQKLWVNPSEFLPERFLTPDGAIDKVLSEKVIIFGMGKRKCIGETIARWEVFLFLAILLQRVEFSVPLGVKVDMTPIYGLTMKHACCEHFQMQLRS
Chain of human CYP1A2, CYP1A2 (gene 1544) (P05177 whole entry, looked up): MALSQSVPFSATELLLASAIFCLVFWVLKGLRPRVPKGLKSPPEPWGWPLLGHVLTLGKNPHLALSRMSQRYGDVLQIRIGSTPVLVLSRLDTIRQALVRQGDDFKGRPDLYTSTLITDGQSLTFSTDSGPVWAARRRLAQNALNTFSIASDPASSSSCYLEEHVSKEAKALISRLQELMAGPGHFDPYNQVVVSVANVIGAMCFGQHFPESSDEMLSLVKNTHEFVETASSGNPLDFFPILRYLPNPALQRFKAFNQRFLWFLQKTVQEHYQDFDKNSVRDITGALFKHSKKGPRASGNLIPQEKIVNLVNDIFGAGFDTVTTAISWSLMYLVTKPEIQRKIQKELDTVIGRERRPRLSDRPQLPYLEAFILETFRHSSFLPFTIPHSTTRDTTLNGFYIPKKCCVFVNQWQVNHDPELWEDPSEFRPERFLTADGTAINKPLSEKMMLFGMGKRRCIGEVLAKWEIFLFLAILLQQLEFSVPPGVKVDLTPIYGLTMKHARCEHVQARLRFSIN
Chain of human CYP19A1, CYP19A1 (gene 1588) (P11511 whole entry, looked up): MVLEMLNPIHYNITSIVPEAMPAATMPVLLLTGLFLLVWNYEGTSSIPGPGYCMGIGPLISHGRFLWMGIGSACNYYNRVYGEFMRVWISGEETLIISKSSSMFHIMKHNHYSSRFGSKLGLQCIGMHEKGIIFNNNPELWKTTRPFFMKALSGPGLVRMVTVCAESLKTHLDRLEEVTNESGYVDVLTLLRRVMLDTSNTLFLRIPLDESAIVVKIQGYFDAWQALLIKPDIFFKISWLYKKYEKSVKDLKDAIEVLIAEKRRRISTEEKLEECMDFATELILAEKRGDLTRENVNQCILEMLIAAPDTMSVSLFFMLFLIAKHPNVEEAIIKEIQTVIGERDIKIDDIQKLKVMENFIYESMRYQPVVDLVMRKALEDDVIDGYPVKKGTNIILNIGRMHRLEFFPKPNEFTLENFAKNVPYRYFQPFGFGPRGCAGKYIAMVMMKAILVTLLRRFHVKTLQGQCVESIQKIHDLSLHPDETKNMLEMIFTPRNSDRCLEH

O=C(NS(=O)(=O)/C=C/c1cccs1)c1ccc(F)cc1Br
active: [6] 3.97 µM | [12] 3.54 µM
not listed: [14] | [15] | [16] | [17] | [18] | [19] | [20]
inactive: all other assays above

O=[Si]=O
not listed: [5] | [16] | [17] | [18] | [19] | [20]
inactive: all other assays above

O=C(O)CN(CC(=O)O)CC(=O)O
active: [12] 29.1 µM
not listed: [5] | [13] | [17] | [18] | [19] | [20]
inactive: all other assays above

O=C(Oc1ccccc1)c1cccc(C(=O)Oc2ccccc2)c1
active: [12] 24.2 µM
not listed: [7] | [13] | [14] | [16] | [17] | [18] | [19] | [20]
inactive: all other assays above

O=C1OC(c2ccc(O)cc2)(c2ccc(O)cc2)c2ccccc21
inactive: [1] | [3] | [15] | [17] | [18]
active: [2] 31.1 µM | [4] 20 µM | [5] 30.7 µM | [6] 29 µM | [7] 20 µM | [8] 23 µM | [9] 23.8 µM | [10] 36.8 µM | [11] 20 µM | [12] 29.3 µM

O=C(O)c1[nH]n(-c2ccc(S(=O)(=O)O)cc2)c(=O)c1N=Nc1ccc(S(=O)(=O)O)cc1
inactive: [1] | [2] | [3] | [4] | [6] | [7] | [9] | [10] | [15] | [11] | [12]

Cc1occc(=O)c1O
inactive: [1] | [2] | [3] | [4] | [14] | [6] | [9] | [10] | [11] | [12] | [13]

CCOCCOCCO
inactive: [1] | [2] | [3] | [4] | [6] | [7] | [9] | [10] | [11] | [12]

CSc1ccc(Oc2ccc(S(N)(=O)=O)cc2CN(C)C)cc1C
inactive: [1] | [2] | [3] | [4] | [6] | [7] | [8] | [9] | [10] | [11]
active: [12] 23.3 µM

CC(C)c1cccc(C(C)C)c1
not listed: [5] | [8] | [14] | [16] | [17] | [18] | [19] | [20]
inactive: all other assays above

CCN(CC)CCOc1ccc(C(=C(Cl)c2ccccc2)c2ccccc2)cc1
active: [1] 8.26 µM | [2] 9.21 µM | [3] 29.8 µM | [4] 11.8 µM | [6] 11 µM | [7] 12.4 µM | [9] 13.5 µM | [10] 13.8 µM | [11] 7.87 µM | [12] 3.54 µM | [13] 11.1 µM | [18] 11.3 µM

Nc1nc(Cl)nc2c1ncn2[C@H]1C[C@H](O)[C@@H](CO)O1
inactive: [1] | [10] | [11] | [19]
active: [2] 1.08 µM | [3] 3.37 µM | [4] 5.4 µM | [6] 1.6 µM | [7] 4.31 µM | [8] 3.09 µM | [9] 9.32 µM | [12] 0.147 µM | [13] 0.554 µM

CC(=O)OCC(COC(C)=O)OC(C)=O
inactive: [1] | [2] | [3] | [4] | [6] | [9] | [10] | [11] | [12] | [13] | [20]

COC(=O)CCCC(=O)OC
inactive: [1] | [2] | [3] | [4] | [6] | [9] | [10] | [15] | [11] | [12]

N[C@@H](Cc1c[nH]c2ccccc12)C(=O)O
not listed: [5] | [14] | [15] | [16] | [17] | [18] | [19] | [20]
inactive: all other assays above

Cc1ccc(-c2cc(C(F)(F)F)nn2-c2ccc(S(N)(=O)=O)cc2)cc1
active: [1] 0.288 µM | [2] 29.7 µM | [3] 30.7 µM | [4] 30.9 µM | [14] 30.2 µM | [6] 27.3 µM | [7] 26.9 µM | [9] 29.4 µM | [10] 34.6 µM | [11] 23.9 µM | [12] 23 µM | [13] 27.8 µM

CC(C)(C)c1ccccc1
inactive: [1] | [2] | [3] | [4] | [6] | [9] | [10] | [11] | [12] | [13]

CN(C)C(=O)NC1(c2ccccc2)CCN(CCC[C@]2(c3ccc(Cl)c(Cl)c3)CCCN(C(=O)c3ccccc3)C2)CC1
active: [15] 7.62 µM | [12] 7.39 µM
not listed: [5] | [7] | [8] | [16] | [18] | [19] | [20]
inactive: all other assays above

CCCCCCC(CCCCCCCCCCC(=O)OCC(COC(C)=O)OC(C)=O)OC(C)=O (configuration not stated)
inactive: [1] | [2] | [3] | [4] | [6] | [8] | [9] | [10] | [15] | [11] | [12]
